Assay results from publication PMC5540273 (PLoS ONE, 2017).

Assays:
Conditions in all cases: concentration: 1 μM,replicates: in singlicate; n = 1
[1] = tested on: CSNK1G1
[2] = tested on: CSNK1G2
[3] = tested on: CSNK1G3
[4] = tested on: CSNK2A1
[5] = tested on: CSNK2A2
[6] = tested on: T1, CTK
T1 construct: gene MATK

[7] = tested on: DAPK1
[8] = tested on: DAPK2
[9] = tested on: DAPK3
[10] = tested on: T2, DCAMKL1
T2 construct: gene DCLK1
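Also: KINOMEscan kinase panel screen.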

SMILES	%Inh [1] [%]	%Inh [2] [%]	%Inh [3] [%]	%Inh [4] [%]	%Inh [5] [%]	%Inh [6] [%]	%Inh [7] [%]	%Inh [8] [%]	%Inh [9] [%]	%Inh [10] [%]
Cc1ccn2nc(-c3ccc(F)cc3)c(-c3ccncc3)c2c1.Cl [GW457859]	29	12	31	0	14	0	15	6	0	10
C[C@@H](Oc1cc(-n2cnc3ccc(-c4ccncc4)cc32)sc1C(N)=O)c1ccccc1Cl [GSK483724]	9	14	29	52	89	0	0	0	19	88
CCOC(=O)N1CCC(n2cnc(-c3ccc(F)cc3)c2-c2ccnc(N)n2)CC1 [SB-219952]	4	12	0	19	9	0	25	0	0	22
c1ccc(Oc2ccc(Nc3ccnc4ccc(-c5ccccn5)cc34)cc2)cc1 [GW407034]	11	0	10	0	14	0	0	0	5	9
CN1CCN(CCNc2nc3cc(Oc4ccc(NC(=O)Nc5cc(C(F)(F)F)ccc5F)cc4)ccc3[nH]2)CC1.Cl.Cl [GW768504]	0	0	0	0	7	0	0	0	0	34
Cn1ccc2ncnc(Oc3ccc(NC(=O)Nc4cc(C(C)(C)C)on4)c(Cl)c3)c21	17	15	0	21	30	48	0	0	0	25
O=C(NCC1CC1)c1ccc(-c2cc(C(=O)NC3CC3)ccc2F)cc1 [GW810445]	0	0	0	0	0	0	0	3	19	0
COc1cccc(C2=C(Nc3cccc(Cl)c3)C(=O)NC2=O)c1 [SB-341556]	0	0	19	11	4	0	3	0	7	0
COC(=O)c1cccc(NC(=O)NC2CCN(c3ccnc(NCc4ccc(F)cc4)n3)CC2)c1 [GSK1379860]	0	0	9	7	0	1	0	0	3	0
CN1CCN(CCCNc2nccc(-c3c(-c4ccc(F)cc4)nn4cc(C(N)=O)ccc34)n2)CC1 [GW622475]	27	0	20	1	33	1	29	10	16	21
O=c1[nH]cc(-c2ccc(O)cc2)c2sc(-c3ccncc3)cc12 [GSK1033723]	23	0	13	9	24	0	19	27	30	8
O=C(Nc1n[nH]c2cc(-c3ccco3)ccc12)C1CC1 [SB-737447]	0	0	15	31	68	34	0	7	10	7
CCn1c(-c2nonc2N)nc2cncc(Br)c21 [SB-738004]	5	0	7	0	21	0	39	55	46	18
O=C(Nc1cccc(Oc2ccc3nccn3n2)c1)Nc1cccc(C(F)(F)F)c1	0	0	26	0	3	49	14	0	0	0
CCNCC(Cc1ccccc1)NC(=O)c1cc(Br)c(-c2ccnc3[nH]ccc23)s1.Cl.Cl (stereo not drawn) [GSK1383280]	8	5	46	87	71	0	7	9	28	42
COc1cc2nccc(Nc3ccc(Oc4ccccc4)cc3)c2cc1OC.Cl [GI261656]	0	0	25	0	24	0	0	0	2	0
CSc1nccc(-c2c(-c3ccc(F)cc3)ncn2CCCN2CCOCC2)n1.Cl [SB-217146]	0	0	0	0	15	40	16	0	0	37

SMILES	%Inh [1] [%]	%Inh [2] [%]	%Inh [3] [%]	%Inh [4] [%]	%Inh [5] [%]	%Inh [6] [%]	%Inh [7] [%]	%Inh [8] [%]	%Inh [9] [%]	%Inh [10] [%]
Cn1ccc2ncnc(Oc3ccc(NC(=O)Nc4cccc(C(F)(F)F)c4)c(Cl)c3)c21	0	3	0	0	5	0	89	0	0	46
Cl.Nc1n[nH]c2cc(-c3ccccn3)ccc12 [GSK2189892]	11	0	31	0	0	0	0	0	19	19
CC(C)c1nc(-c2cccc(NS(=O)(=O)c3ccccc3)c2)c(-c2ccnc(Nc3ccc4c(c3)CN(C)CC4)n2)s1 [GSK1649598]	19	0	28	0	9	5	30	55	21	0
CCN1CCN(CCCC(=O)Nc2n[nH]c3nc(-c4ccc(O)cc4)c(Br)cc23)CC1 [SB-731579]	0	0	0	0	0	34	41	31	61	0
CS(=O)c1ccc(-c2coc3ccc(-c4n[nH]c(=O)o4)cc23)cc1 (stereo not drawn)	0	20	5	100	99.8	0	52	67	59	3
Cc1nnc(-c2ccc3occ(-c4ccc(S(C)=O)cc4)c3n2)o1 (stereo not drawn)	17	0	0	0	0	0	0	0	0	0
O=C(NOCC1CC1)c1cc(Br)c(F)c(F)c1Nc1ccc(I)cc1Cl	0	0	9	14	6	0	29	0	0	22
C[C@@H]1CNc2c(sc3ccc4nc(-c5ccncc5)ccc4c23)C(=O)N1	16	15	21	38	0	0	30	24	13	4
Cn1cc(-c2cccc3c(N)c(C(N)=O)nnc23)cn1	13	7	10	26	33	32	3	16	5	7
CC(=O)Nc1ccc(-c2cc3ncnc(SCC(=O)O)c3s2)cc1	15	0	8	75	68	14	23	8	9	0
Nc1nccc(-c2ccc3c(N)n[nH]c3c2)n1 [GSK1034945]	0	0	19	41	64	0	45	0	19	12
Cl.c1ccc(Oc2ccc(Nc3ccnc4cc(-c5ccc(CN6CCNCC6)o5)ccc34)cc2)nc1 [GW567142]	0	0	32	0	3	10	19	0	21	11
C[C@@H]1CNc2c(sc3ccc4nc(-c5ccc(O)cc5)ccc4c23)C(=O)N1	29	38	32	48	43	43	35	34	26	37
O=C(Nc1ccccc1)c1cccc(Oc2ccc3nccn3n2)c1	10	6	0	0	11	28	100	0	0	0
Cc1ccc(CC(=O)N2CCc3cc(-c4cn(C)c5ncnc(N)c45)ccc32)cc1 [GSK2634758]	30	26	26	0	0	0	0	5	0	0
Cc1cccc2c(-c3ccncc3)c(-c3ccc(F)cc3)nn12.Cl [GW461487]	11	0	26	96.6	10	0	18	0	0	10
